Results filed as inconclusive are left out. Activity calls are given as the source filed them. How the source made its calls, unless noted: active means hit-call score of the fitted dose curve at least 0.9, where 1 is the maximum; inactive means score below 0.9.
What was measured:
[1] = ATG_NFI_CIS: Attagene CIS-FACTORIAL HepG2 Assay for human Nuclear Factor I (NFI) (AID 2282989); conditions: HepG2 cis-regulatory reporter, NFI response element transcription; actives raise or lower the signal
Method in brief: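 Read-out: reporter mRNA via RT-PCR plus capillary electrophoresis with fluorescence detection. Transiently transfected HepG2 (endogenous TF activity on cis promoters), 24 h compound exposure; gain or loss of signal fitted against DMSO.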

[2] = ATG_NF_kB_CIS: Attagene CIS-FACTORIAL HepG2 Assay for human Nuclear Factor Kappa B (NF-kB) (AID 2282991); conditions: HepG2 Attagene cis-factorial NF-kB reporter mRNA; actives raise or lower the signal
Method in brief: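 DMSO served as negative control and baseline for bidirectional curve fitting. Transiently transfected HepG2 cells were dosed for 24 h, then reporter transcripts were measured by RT-PCR with capillary electrophoresis detection.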

[3] = ATG_NRF2_ARE_CIS: Attagene CIS-FACTORIAL HepG2 Assay for human Nuclear Factor Erythroid 2 Related Factor 2 (NFR2) response to Antioxidant Response Elements (ARE) (AID 2282992); conditions: HepG2 Attagene ARE/NRF2 reporter, transcription factor activity; actives raise or lower the signal;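 on AC50: reporter mRNA level measured by RT-PCR and capillary electrophoresis fluorescence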
Method in brief: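 Endogenous transcription factor activity in human liver HepG2 cells is tracked via a cis-element-driven reporter within a multiplexed set. mRNA induction is read by RT-PCR and capillary electrophoresis after 24 h, with DMSO as baseline.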

[4] = ATG_Oct_MLP_CIS: Attagene CIS-FACTORIAL HepG2 Assay for human Octamer-Binding Transcription Factor (Oct) (AID 2282993); conditions: HepG2 Attagene cis-factorial Oct reporter, mRNA; actives raise or lower the signal
Method in brief: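 Read-out: reporter mRNA via RT-PCR plus capillary electrophoresis of 6-FAM-labelled fragments. Transiently transfected HepG2, 24 h exposure, endogenous TF activity on cis elements. Gain or loss of signal fitted relative to DMSO.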

[5] = molecular target: human Peroxisome Proliferator-activated Receptor alpha (PPARa), PPARA (gene 5465) (UniProt Q07869); assay: ATG_PPARa_TRANS: Attagene TRANS-FACTORIAL HepG2 Assay for human Peroxisome Proliferator-activated Receptor alpha (PPARa) (AID 2283001; active means hit-call score of the fitted dose curve at least 0.9, where 1 is the maximum)
Chain of human Peroxisome Proliferator-activated Receptor alpha (PPARa), PPARA (gene 5465) (Q07869 whole entry, looked up): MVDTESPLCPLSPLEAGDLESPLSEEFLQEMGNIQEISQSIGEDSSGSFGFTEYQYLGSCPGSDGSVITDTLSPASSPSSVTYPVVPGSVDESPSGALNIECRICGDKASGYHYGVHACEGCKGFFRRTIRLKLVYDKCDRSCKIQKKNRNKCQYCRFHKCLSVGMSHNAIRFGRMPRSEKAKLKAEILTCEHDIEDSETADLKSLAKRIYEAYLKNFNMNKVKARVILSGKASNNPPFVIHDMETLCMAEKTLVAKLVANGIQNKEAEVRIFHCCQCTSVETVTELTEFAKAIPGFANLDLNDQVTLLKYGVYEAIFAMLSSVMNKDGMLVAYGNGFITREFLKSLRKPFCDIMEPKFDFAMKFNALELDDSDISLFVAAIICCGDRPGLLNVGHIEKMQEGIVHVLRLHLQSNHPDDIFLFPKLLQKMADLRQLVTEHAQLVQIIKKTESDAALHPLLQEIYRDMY
Method in brief: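 HepG2, transient MRTU transfection, 24 h treatment. RT-PCR → FAM labelling → capillary electrophoresis. Fit vs DMSO, positive direction.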

[6] = molecular target: Peroxisome proliferator-activated receptor gamma (Homo sapiens) (UniProt P37231); assay: ATG_PPARg_TRANS: Attagene TRANS-FACTORIAL HepG2 Assay for human Peroxisome Proliferator-activated Receptor-gamma (PPARg) (AID 2283007; active means hit-call score of the fitted dose curve at least 0.9, where 1 is the maximum)
Chain of Peroxisome proliferator-activated receptor gamma (Homo sapiens) (P37231 whole entry, looked up, the tested form may be a part): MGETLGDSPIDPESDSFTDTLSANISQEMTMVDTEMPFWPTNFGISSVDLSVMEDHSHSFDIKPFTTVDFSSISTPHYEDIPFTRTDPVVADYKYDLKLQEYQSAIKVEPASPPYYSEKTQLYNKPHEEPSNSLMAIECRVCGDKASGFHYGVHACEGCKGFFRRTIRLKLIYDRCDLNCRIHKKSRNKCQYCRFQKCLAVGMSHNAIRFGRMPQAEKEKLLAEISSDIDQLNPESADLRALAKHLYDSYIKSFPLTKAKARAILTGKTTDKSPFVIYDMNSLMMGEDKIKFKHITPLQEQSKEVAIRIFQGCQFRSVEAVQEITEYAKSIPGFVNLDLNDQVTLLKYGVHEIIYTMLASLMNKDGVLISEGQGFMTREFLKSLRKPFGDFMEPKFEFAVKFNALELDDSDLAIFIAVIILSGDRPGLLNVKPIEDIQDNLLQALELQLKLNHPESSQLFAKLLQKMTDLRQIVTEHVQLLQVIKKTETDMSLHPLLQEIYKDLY
Method in brief: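 Chimeric NR-Gal4 transactivation is measured in transiently transfected HepG2 cells by reporter mRNA induction at 24 h. Detection uses RT-PCR with fluorescent labelling and capillary electrophoresis; DMSO defines baseline.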

[7] = molecular target: Nuclear receptor subfamily 1 group I member 2 (Homo sapiens) (UniProt O75469); assay: ATG_PXR_TRANS: Attagene TRANS-FACTORIAL HepG2 Assay for human Pregnane X Receptor (PXR) (AID 2283008; active means hit-call score of the fitted dose curve at least 0.9, where 1 is the maximum)
Chain of Nuclear receptor subfamily 1 group I member 2 (Homo sapiens) (O75469 whole entry, looked up, the tested form may be a part): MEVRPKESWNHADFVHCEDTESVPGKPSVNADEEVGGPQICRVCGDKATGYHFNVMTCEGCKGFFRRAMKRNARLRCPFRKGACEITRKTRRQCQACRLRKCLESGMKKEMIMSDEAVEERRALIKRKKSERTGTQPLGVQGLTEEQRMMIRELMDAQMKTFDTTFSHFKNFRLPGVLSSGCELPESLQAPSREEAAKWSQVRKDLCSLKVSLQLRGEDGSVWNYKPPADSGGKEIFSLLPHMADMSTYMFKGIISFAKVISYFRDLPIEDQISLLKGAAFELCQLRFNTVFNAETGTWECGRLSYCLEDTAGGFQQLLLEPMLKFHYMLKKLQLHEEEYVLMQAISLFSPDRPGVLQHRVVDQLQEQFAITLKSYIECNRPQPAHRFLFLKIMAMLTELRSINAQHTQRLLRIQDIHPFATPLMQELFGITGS
Method in brief: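 HepG2 transfected (FuGene 6) with GAL4-UAS reporter units + PXR-Gal4 chimera; dosed 24 h. Total RNA → oligo(dT) RT → PCR → 6-FAM primer extension → HpaI cut → CE. Gain-of-signal vs DMSO.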

[8] = molecular target: Cellular tumor antigen p53 (Homo sapiens) (UniProt P04637); assay: ATG_p53_CIS: Attagene CIS-FACTORIAL HepG2 Assay for human p53 Transcription Factor (AID 2282994); conditions: HepG2 p53 cis-element reporter, Attagene mRNA; actives raise or lower the signal
Chain of Cellular tumor antigen p53 (Homo sapiens) (P04637 whole entry, looked up, the tested form may be a part): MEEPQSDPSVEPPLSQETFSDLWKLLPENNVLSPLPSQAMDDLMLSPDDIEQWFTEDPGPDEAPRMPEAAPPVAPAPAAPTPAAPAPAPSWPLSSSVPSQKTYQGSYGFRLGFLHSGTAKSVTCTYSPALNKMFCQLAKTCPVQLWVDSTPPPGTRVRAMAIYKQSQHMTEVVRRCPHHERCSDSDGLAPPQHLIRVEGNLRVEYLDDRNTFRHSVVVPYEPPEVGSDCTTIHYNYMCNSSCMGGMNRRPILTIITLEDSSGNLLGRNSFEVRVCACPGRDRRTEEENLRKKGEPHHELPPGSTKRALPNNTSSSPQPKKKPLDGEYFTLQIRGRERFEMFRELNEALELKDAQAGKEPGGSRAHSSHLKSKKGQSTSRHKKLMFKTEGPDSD
Method in brief: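 Steps: transfect HepG2 with multiplexed cis reporter constructs; dose chemicals 24 h; extract RNA, reverse-transcribe, PCR-amplify reporter sequences; FAM-label, HpaI-digest, resolve fragments by CE. Activity fitted both directions relative to DMSO.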

[9] = molecular target: human Retinoic Acid Receptor beta (RARb), RARB (gene 5915) (UniProt P10826); assay: ATG_RARb_TRANS: Attagene TRANS-FACTORIAL HepG2 Assay for human Retinoic Acid Receptor beta (AID 2283004; active means hit-call score of the fitted dose curve at least 0.9, where 1 is the maximum)
Chain of human Retinoic Acid Receptor beta (RARb), RARB (gene 5915) (P10826 whole entry, looked up, the tested form may be a part): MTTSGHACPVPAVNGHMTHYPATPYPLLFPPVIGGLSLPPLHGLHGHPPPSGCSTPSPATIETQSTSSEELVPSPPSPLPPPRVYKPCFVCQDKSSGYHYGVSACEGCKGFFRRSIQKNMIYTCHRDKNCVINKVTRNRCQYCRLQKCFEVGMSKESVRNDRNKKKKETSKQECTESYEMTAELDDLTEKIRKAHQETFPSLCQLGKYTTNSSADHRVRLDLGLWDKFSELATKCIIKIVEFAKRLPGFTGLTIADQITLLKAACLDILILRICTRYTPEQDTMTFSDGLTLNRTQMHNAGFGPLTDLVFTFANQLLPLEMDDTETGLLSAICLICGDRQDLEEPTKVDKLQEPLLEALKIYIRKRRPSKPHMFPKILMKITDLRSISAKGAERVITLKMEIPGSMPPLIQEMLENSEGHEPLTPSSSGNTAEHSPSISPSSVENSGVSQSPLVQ
Method in brief: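 HepG2 cells transiently transfected with multiplexed GAL4-UAS reporter units expressing chimeric NR–Gal4 fusions; 24 h compound exposure. Reporter mRNA quantified by RT-PCR, 6-FAM labelling, HpaI digestion and capillary electrophoresis; gain-of-signal fitted against DMSO baseline.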

[10] = molecular target: human Retinoic Acid Receptor gamma (RARg), RARG (gene 5916) (UniProt P13631); assay: ATG_RARg_TRANS: Attagene TRANS-FACTORIAL HepG2 Assay for human Retinoic Acid Receptor gamma (RARg) (AID 2283009; active means hit-call score of the fitted dose curve at least 0.9, where 1 is the maximum)
Chain of human Retinoic Acid Receptor gamma (RARg), RARG (gene 5916) (P13631 whole entry, looked up, the tested form may be a part): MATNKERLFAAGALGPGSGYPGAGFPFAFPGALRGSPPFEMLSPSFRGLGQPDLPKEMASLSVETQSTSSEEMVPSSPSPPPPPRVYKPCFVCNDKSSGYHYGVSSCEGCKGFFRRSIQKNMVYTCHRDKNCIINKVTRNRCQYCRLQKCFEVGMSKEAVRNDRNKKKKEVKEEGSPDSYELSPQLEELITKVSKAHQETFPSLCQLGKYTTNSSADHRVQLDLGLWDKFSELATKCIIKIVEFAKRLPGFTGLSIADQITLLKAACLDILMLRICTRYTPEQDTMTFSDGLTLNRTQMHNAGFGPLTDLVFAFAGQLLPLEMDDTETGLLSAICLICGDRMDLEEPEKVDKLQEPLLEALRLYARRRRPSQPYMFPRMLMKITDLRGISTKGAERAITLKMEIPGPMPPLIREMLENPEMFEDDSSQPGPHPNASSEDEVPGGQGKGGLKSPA
Method in brief: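 TRANS format measured activity of exogenous NR-GAL4 fusion (RARg) in transfected HepG2 liver cells after 24 h dosing. Induced reporter RNA was detected by RT-PCR/capillary electrophoresis fluorescence, analysed in the positive direction against DMSO.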

[11] = molecular target: Retinoic acid receptor alpha (Homo sapiens) (UniProt P10276); assay: ATG_RARa_TRANS: Attagene TRANS-FACTORIAL HepG2 Assay for human Retinoic Acid Receptor alpha (RARa) (AID 2283005; active means hit-call score of the fitted dose curve at least 0.9, where 1 is the maximum)
Chain of Retinoic acid receptor alpha (Homo sapiens) (P10276 whole entry, looked up, the tested form may be a part): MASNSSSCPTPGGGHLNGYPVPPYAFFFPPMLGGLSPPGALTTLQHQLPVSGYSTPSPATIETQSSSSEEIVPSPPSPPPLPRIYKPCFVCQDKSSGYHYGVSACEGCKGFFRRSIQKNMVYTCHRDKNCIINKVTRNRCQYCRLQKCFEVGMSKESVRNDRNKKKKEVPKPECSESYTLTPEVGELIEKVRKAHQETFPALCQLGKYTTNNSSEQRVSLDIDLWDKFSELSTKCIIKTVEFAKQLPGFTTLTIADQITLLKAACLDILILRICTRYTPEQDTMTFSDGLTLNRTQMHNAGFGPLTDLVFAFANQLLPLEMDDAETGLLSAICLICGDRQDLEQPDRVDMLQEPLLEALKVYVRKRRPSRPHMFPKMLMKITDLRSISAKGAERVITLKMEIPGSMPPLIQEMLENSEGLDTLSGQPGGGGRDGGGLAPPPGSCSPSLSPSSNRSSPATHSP
Method in brief: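 HepG2 transiently transfected with multiplex GAL4-UAS reporter units including a human RARa–GAL4 chimera; 24 h compound exposure. Reporter mRNA quantified by RT-PCR, 6-FAM labeling and capillary electrophoresis; gain of signal versus DMSO.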

[12] = molecular target: human RAR-related Orphan Receptor beta (RORb), RORB (gene 6096) (UniProt Q92753); assay: ATG_RORb_TRANS: Attagene TRANS-FACTORIAL HepG2 Assay for human RAR-related Orphan Receptor beta (RORb) (AID 2283010; active means hit-call score of the fitted dose curve at least 0.9, where 1 is the maximum)
Chain of human RAR-related Orphan Receptor beta (RORb), RORB (gene 6096) (Q92753 whole entry, looked up, the tested form may be a part): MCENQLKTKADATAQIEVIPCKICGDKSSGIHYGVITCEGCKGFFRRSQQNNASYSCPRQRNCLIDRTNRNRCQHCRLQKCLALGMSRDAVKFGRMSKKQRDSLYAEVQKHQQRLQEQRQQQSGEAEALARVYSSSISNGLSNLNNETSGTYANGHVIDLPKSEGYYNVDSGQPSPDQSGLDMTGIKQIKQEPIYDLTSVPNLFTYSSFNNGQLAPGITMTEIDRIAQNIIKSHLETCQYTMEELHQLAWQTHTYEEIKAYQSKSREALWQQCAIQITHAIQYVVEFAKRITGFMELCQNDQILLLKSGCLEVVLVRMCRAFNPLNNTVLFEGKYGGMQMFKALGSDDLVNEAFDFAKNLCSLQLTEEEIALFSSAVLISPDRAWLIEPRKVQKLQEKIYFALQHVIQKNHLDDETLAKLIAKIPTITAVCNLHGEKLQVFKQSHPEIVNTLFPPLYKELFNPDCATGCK
Method in brief: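 Transfect HepG2 with multiple GAL4-UAS reporter transcription units; dose chemicals for 24 h; isolate RNA, reverse-transcribe and PCR-amplify reporter sequences; label, digest and resolve fragments by capillary electrophoresis; fit increases relative to DMSO.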

[13] = BSK_3C_TissueFactor: BioMAP Diversity Plus: 3C Assay for Tissue Factor Biomarker Activity (AID 2282997); conditions: BioMAP 3C HUVEC, tissue factor biomarker readout; actives raise or lower the signal
Method in brief: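 Readout: Tissue Factor ELISA. Cells: human primary umbilical vein endothelium. Time: 24 h after dosing. Analysis: bidirectional fit, DMSO baseline.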

[14] = BSK_3C_VCAM1: BioMAP Diversity Plus: 3C Assay for Vascular cell adhesion molecule 1 (VCAM1) Biomarker Activity (AID 2282999); conditions: BioMAP 3C HUVEC, VCAM1 ELISA, cytokine-stimulated; actives raise or lower the signal
Method in brief: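 HUVEC primary cells, 24 h compound exposure; VCAM-1 by ELISA; gain/loss of signal fitted bidirectionally vs DMSO baseline.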

[15] = BSK_4H_Eotaxin3: BioMAP Diversity Plus: 4H Assay for Eotaxin 3 Biomarker Activity (AID 2283000); conditions: primary human endothelial cells (HUVEC); actives raise or lower the signal
Method in brief: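 HUVEC, 24 h post-dose, ELISA for Eotaxin-3/CCL26. Gain or loss of signal fitted bidirectionally vs DMSO baseline.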

[16] = read-out: Intercellular Adhesion Molecule 1 (ICAM1), ICAM1 (gene 3383); assay: BSK_3C_ICAM1: BioMAP Diversity Plus: 3C Assay for Intercellular Adhesion Molecule 1 (ICAM1) Biomarker Activity (AID 2283003); conditions: primary human endothelial cells (HUVEC); actives raise or lower the signal
Method in brief: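 Chemicals are dosed onto primary human umbilical vein endothelium (3C system). After 24 h, ICAM-1 is measured by ELISA, and responses are fitted bidirectionally relative to DMSO.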

[17] = BSK_3C_Proliferation: Cell Proliferation Assessment in the BioMAP Diversity Plus: 3C Assay (AID 2283006); conditions: primary human endothelial cells (HUVEC);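 on AC50: potency may reflect either rise or fall in cell number versus DMSO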
Method in brief: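 Cells (human umbilical vein endothelial, sub-confluent) receive test chemical; after 48 h they are fixed in 10% trichloroacetic acid, stained with 0.1% SRB and read at 560 nm. Activity is referenced to DMSO, fitting increases and decreases.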

[18] = molecular target: human Peroxisome Proliferator-activated Receptor delta (PPARd), PPARD (gene 5467) (UniProt Q03181); assay: ATG_PPARd_TRANS: Attagene TRANS-FACTORIAL HepG2 Assay for human Peroxisome Proliferator-activated Receptor delta (PPARd) (AID 2283002; active means hit-call score of the fitted dose curve at least 0.9, where 1 is the maximum)
Chain of human Peroxisome Proliferator-activated Receptor delta (PPARd), PPARD (gene 5467) (Q03181 whole entry, looked up, the tested form may be a part): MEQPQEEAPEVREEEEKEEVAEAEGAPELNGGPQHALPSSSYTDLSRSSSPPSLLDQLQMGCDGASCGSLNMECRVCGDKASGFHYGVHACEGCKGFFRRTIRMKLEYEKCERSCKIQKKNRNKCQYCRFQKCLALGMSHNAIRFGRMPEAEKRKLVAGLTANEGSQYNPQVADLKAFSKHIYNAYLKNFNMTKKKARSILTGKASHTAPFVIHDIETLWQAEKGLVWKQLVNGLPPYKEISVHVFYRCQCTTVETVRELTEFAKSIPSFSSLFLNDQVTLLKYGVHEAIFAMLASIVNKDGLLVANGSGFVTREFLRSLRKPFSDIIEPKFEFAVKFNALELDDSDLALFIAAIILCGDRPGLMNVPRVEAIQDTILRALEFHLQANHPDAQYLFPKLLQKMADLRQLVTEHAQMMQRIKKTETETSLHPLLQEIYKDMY
Method in brief: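 Read-out: reporter mRNA induction, quantified by fluorescent RT-PCR products resolved by capillary electrophoresis. Human HepG2 liver cells carried transiently transfected Gal4-UAS reporter constructs with chimeric NR-Gal4 fusions. Cells were dosed for 24 h; DMSO served as baseline.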

[19] = molecular target: Myc proto-oncogene protein (Homo sapiens) (UniProt P01106); assay: ATG_Myc_CIS: Attagene CIS-FACTORIAL HepG2 Assay for human Myelocytomatosis (Myc) Proto-Oncogene Transcription Factor (AID 2282990); conditions: HepG2, Attagene cis-reporter transcription factor activity; actives raise or lower the signal
Chain of Myc proto-oncogene protein (Homo sapiens) (P01106 whole entry, looked up, the tested form may be a part): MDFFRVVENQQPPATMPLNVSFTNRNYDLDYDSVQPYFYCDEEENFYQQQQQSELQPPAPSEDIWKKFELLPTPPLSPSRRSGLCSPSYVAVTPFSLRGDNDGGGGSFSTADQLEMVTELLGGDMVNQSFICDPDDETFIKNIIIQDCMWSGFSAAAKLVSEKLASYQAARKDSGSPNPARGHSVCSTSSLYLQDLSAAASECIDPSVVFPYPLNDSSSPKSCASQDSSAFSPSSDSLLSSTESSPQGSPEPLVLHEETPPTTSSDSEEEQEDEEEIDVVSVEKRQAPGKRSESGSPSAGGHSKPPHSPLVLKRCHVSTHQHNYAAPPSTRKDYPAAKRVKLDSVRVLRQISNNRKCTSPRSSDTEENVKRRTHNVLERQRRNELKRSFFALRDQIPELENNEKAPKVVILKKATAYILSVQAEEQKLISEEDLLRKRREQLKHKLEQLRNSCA
Method in brief: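 Read-out: fluorescent reporter mRNA fragments resolved by capillary electrophoresis after RT-PCR. Human HepG2 liver cells carried transfected cis-element reporter units and were dosed for 24 h. Gain or loss of signal fitted relative to DMSO baseline.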

Measured: AC50

BrCc1cccc(Oc2ccccc2)c1
active: [3] 58.4 µM | [6] 44.8 µM | [7] 43.3 µM
inactive: [1] | [2] | [4] | [5]

CCCC1O[C@@H]2C[C@H]3[C@@H]4CCC5=CC(=O)C=C[C@]5(C)[C@H]4[C@@H](O)C[C@]3(C)[C@]2(C(=O)CO)O1 (some centres undefined)
inactive: [1] | [4] | [5] | [9] | [6] | [10]
active: [3] 78.9 µM | [8] 37.5 µM | [7] 1.36 µM

C[C@H](CCC(=O)NCC(=O)O)[C@H]1CC[C@H]2[C@@H]3[C@H](O)C[C@@H]4C[C@H](O)CC[C@]4(C)[C@H]3C[C@H](O)[C@]12C
inactive: [1] | [2] | [3] | [4] | [8] | [9] | [11] | [6] | [12]

C1=CC2C3C=CC(C3)C2C1 (centres undefined)
not listed: [5] | [9] | [18] | [19]
inactive: all other assays above

CCC(C)c1cc([N+](=O)[O-])cc([N+](=O)[O-])c1OC(=O)OC(C)C (centres undefined)
inactive: [4] | [5] | [18] | [9] | [11] | [10] | [12]
active: [1] 24.5 µM | [3] 5.1 µM | [8] 25 µM | [13] 9.93 µM | [14] 19.4 µM | [15] 8.5 µM | [16] 29.1 µM | [17] 5.44 µM | [6] 0.774 µM | [7] 1.58 µM

C=C(C)[C@H]1CC=C(C)C(=O)C1
active: [6] 68.7 µM
not listed: [8] | [9] | [10] | [11] | [12] | [18] | [19]
inactive: all other assays above

CCN(CCC#N)c1ccc(N=Nc2ccc([N+](=O)[O-])cc2)cc1
inactive: [1] | [2] | [4] | [8] | [5] | [6] | [7] | [12]
active: [3] 64.7 µM

O=Cc1ccccc1S(=O)(=O)O
inactive: [1] | [3] | [4] | [18] | [6]

C=CC(=O)OCCCC
inactive: [1] | [3] | [8] | [9] | [11] | [7] | [10]

CCCCCCC(C)(C)S
inactive: [1] | [2] | [3] | [4] | [5] | [11] | [6] | [7] | [10] | [12]

Cc1ccc(C)o1
inactive: [1] | [3] | [4] | [8] | [18] | [10]

CC(C)NCC(O)COc1ccc(CC(N)=O)cc1 (centres undefined)
active: [3] 61.5 µM
inactive: [1] | [19] | [8] | [5] | [11] | [6] | [7] | [12]

CCCN(CCC)S(=O)(=O)c1ccc(C(=O)O)cc1
active: [7] 18.7 µM
inactive: [1] | [2] | [3] | [4] | [8] | [5] | [6] | [12]

CCCCC(CC)(CO)CO
inactive: [3] | [4] | [8] | [6] | [7]

CCOc1ccc(NC(=O)CC(C)O)cc1 (centres undefined)
inactive: [19] | [2] | [3] | [4] | [8] | [9] | [11] | [6] | [7]

CCC(C)=O
inactive: [2] | [3] | [4] | [8] | [5] | [10]
